This is a sample that favours compounds with a hit; in the whole collection about 15% have one here.
HCMV inh: human cytomegalovirus inhibition. HFF cells, HCMV-luciferase reporter, 72 h; active compounds read low. activity change, negative = inhibition, % at 57.5 µM. 4.5% of 410,000 active; in the data active = activity change below about -60%; inconclusive = no clear call, values can overlap the other calls; inactive = above about -39%; also: % is scaled to controls: 0 for no effect and ±100 for the full control effect
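Compounds were evaluated in HFFs infected with an HCMV luciferase reporter virus (MOI 1 PFU/cell). Luciferase in lysates collected 72 h post infection served as the replication measure.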
Pf growth 48h: P. falciparum growth inhibition at 48 hours (one generation) | P. falciparum luciferase growth in erythrocytes, 48 h | Potency, µM (series often up to 28.7 µM), for inactives: at the highest dose activity change, negative = inhibition, actives largely listed as inhibitors | 5.9% of 310,000 active; also: potency is read from the fitted curve at half-maximal effect; % is scaled to controls: 0 for no effect and ±100 for the full control effect
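Luciferase-expressing P. falciparum in infected erythrocytes (2% hematocrit, 0.1% parasitemia final) in RPMI 1640/0.5% Albumax were exposed to compound for 48 hours at 37 C, 5% CO2; growth read as luminescence.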
Sm TGR inh: blocks Schistosoma mansoni thioredoxin glutathione reductase; Potency, µM (doses to about 114 µM), without a hit: at the highest dose activity change, negative = inhibition, most hits filed as inhibitors; 3% of 360,000 active; purified TGR, DTNB reduction, TNB absorbance 405 nm; Q962Y6; also: potency is read from the fitted curve at half-maximal effect; % is scaled to controls: 0 for no effect and ±100 for the full control effect; nearly all actives have a fitted effect of over 60% in size
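Kinetic colorimetric format: TGR-catalysed, NADPH-driven DTNB reduction monitored via TNB absorbance. Enzyme dispensed at 20 nM; compound exposure 15 min at room temperature before reaction start.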
SARS PLpro yeast: blocks SARS-CoV papain-like protease in a yeast assay | 0.19% of 330,000 active | Potency, µM (highest dose often 32.9 µM), for the others: at the highest dose activity, positive = growth rescue, most hits filed as activators | S. cerevisiae expressing SARS-CoV PLpro, growth rescue | AID 485353; calls by dose curve; also: potency is read from the fitted curve at half-maximal effect; 0% is about no effect; nearly all actives have a fitted effect of over 55% in size
HCV inh: blocks hepatitis C virus | Huh7.5.1 HCVcc-Cre infection, luciferase reporter, 44 h | Potency, µM (series often up to 41.8 µM), without a hit: at the highest dose activity change, negative = inhibition, usual class: inhibitors | 3.4% of 340,000 active | AID 651820; also: potency is read from the fitted curve at half-maximal effect; % is scaled to controls: 0 for no effect and ±100 for the full control effect
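Reporter virus HCVcc-Cre (~0.5 moi) infects cells exposed to compound; seeding density 1,000 cells/well with 4 h settling beforehand. Luminescence, 15 sec read, taken 44 h post-infection following a 15 min RT substrate incubation.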
Pf growth 96h: P. falciparum growth inhibition at 96 hour, primary screen for plastid delayed-death inhibitors | P. falciparum luciferase reporter growth, 96 h | Potency, µM (series often up to 28.7 µM), inactives show at the top dose activity change, negative = inhibition, hits mostly inhibitors | 6.9% of 320,000 active | AID 504834; also: potency is read from the fitted curve at half-maximal effect; % is scaled to controls: 0 for no effect and ±100 for the full control effect
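Parasite growth measured via integrated firefly luciferase reporter in P. falciparum. Infected erythrocytes at 2% hematocrit, 0.05% parasitemia final were treated 96 hours at 37 C under 5% CO2, and luminescence was read.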
Starred values were filed as active, the others as inactive; ? = inconclusive; / = no result shown; [ ] = another dose, or the depositor's remark. Unless noted, calls follow the shape of the dose curve; as a rule, active = well fitted curve in the direction sought with a large enough effect; inconclusive = small, poorly fitted or top-dose-only effect, or another doubt; inactive = no such curve, though single readings can be large; an effect the other way counts as inactive or inconclusive.

SMILES	HCMV inh	Pf growth 48h	Sm TGR inh	SARS PLpro yeast	HCV inh	Pf growth 96h
O=C(COc1ccccc1)N(Cc1cccnc1)c1nc2c(F)cc(F)cc2s1	0	/	-1%	/	/	/
O=C(/C=C\N1CCOCC1)c1ccc(Br)cc1	16	32%	16µM*	-16%	4%	?
CC(C)(O)C#Cc1ccc(CN2CCCC(CO)(Cc3cccc(Cl)c3)C2)cc1 (centres undefined)	-82*	?	-11%[57.1 µM]	1%	?	-12%
Cc1nn(C(C)C(=O)c2cccc(Cl)c2)c(C)c1[N+](=O)[O-] (centres undefined)	-7	?	11%	0%	-6%	?
COC(=O)c1ccccc1NC(=O)c1nc(S(=O)(=O)Cc2ccccc2F)ncc1Cl	24	/	-24%	/	/	/
Cc1cc(C)nc(SCC(CSc2nc(C)cc(C)n2)C(=O)O)n1	-13	6%	0%	0%	-4%	51%
Cc1cccc(NC(=O)CSCC(=O)N(C)Cc2c(F)cccc2Cl)c1	-12	?	0%	10%	?	13µM*
COC(=O)c1ccc(NC(=O)CC2C(=O)N(c3ccccc3)C(=O)N2Cc2ccco2)cc1 (centres undefined)	17	/	?	/	/	/
c1ccc(C(c2nnnn2Cc2ccco2)N2CCN(c3nc4ccccc4s3)CC2)cc1 (centres undefined)	-24	?	-17%	13%	?	/
COc1ccc(N2C(=O)CC(Nc3ccc(C(=O)O)cc3)C2=O)cc1OC (centres undefined)	10	3%	22µM*	1%	7%	13%
C/C(=N\NC(=O)C1CCCN(S(=O)(=O)c2ccccc2)C1)c1cccnc1 (centres undefined)	10	4%	-1%	1%	-11%	9.3µM*
Cc1cnc(C(=O)Nc2ccccc2-c2ccc(C)o2)cn1	29	-86%	20µM*	6%	7.9µM*	?
c1ccc(-c2ccccc2OCCN2CCCC2)cc1	6	6%	-3%	-2%	4%	13µM*
COc1ccc(C2c3[nH]c4ccccc4c3C[C@H]3C(=O)N(c4ccccc4C(=O)NCCN4CCOCC4)C(=O)N23)cc1 (some centres undefined)	14	13µM*	-14%	3%	-15%	?
CCN(CC)S(=O)(=O)c1ccc(OC(C)C)c(NC(=O)C2=COCCO2)c1	?	?	0%	-2%	?	8.3µM*
Cc1cc(C)c2nc(Nc3nc(CSc4nc5ccccc5[nH]4)cc(=O)[nH]3)nc(C)c2c1	-65*	/	/	/	?	/
COc1ccc(CC2SC(=Nc3ccc(F)cc3)NC2=O)cc1 (centres undefined)	-38	2.9µM*	4%	0%	3%	-25%
CC1=CC(C)C(=O)N(C)C(C)=C1 (centres undefined)	-7	/	/	/	/	/
Nc1nc(C2CCOCC2)cs1	35	20%	-4%	2%	7%	12%
COc1ccccc1CNc1cc(-c2ccccc2)nc2nncn12	-87*	/	35µM*	/	/	/
Clc1ccc(CNc2cc(-c3ccccc3)nc3nncn23)cc1	-33	/	-7%	/	/	/
COc1ccc(CNC(=O)C2(c3cccs3)CCOCC2)cc1	1	/	13%	/	/	/
CCN(CC)S(=O)(=O)c1cccc(S(=O)(=O)c2cccc(S(=O)(=O)N(CC)CC)c2)c1	-69*	?	2%	0%	11µM*	?
CCC/C=C(\CCC)C(NS(=O)(=O)c1cccc2cccnc12)c1ccc(C(=O)OC)cc1 (centres undefined)	-22	?	-14%	-24%	4%[8.37 µM]	13µM*
O=C(Cn1cnc2cc([N+](=O)[O-])ccc2c1=O)NCCc1ccc(Cl)cc1	21	11%	/	2%	14µM*	11%
SMILES	HCMV inh	Pf growth 48h	Sm TGR inh	SARS PLpro yeast	HCV inh	Pf growth 96h
Cc1cc(NC(=O)c2cc(-c3ccco3)on2)nn1Cc1ccc(Cl)cc1	?	6.6µM*	-34%	3%	?	/
CN(CC(=O)Nc1ccccc1Cl)CC(=O)c1c(N)n(Cc2ccccc2)c(=O)n(C)c1=O	-23	-12%	0%	-24%	0%	?
CCc1nn(C)c(N)c1C	-5	4%	5%	0%	-3%	-18%
Cc1cc2c(cc1S(=O)(=O)CCC(=O)N1CCCC(C)C1)OCC(=O)N2 (centres undefined)	4	/	-4%	/	/	/
COC(=O)[C@]12C[C@H](CC(=O)NCc3cccc4ccccc34)C(=O)N(CCc3ccc(OC)c(OC)c3)C1=C[C@H](C(C)(C)C)O[C@@H]2C	-11	/	/	/	/	/
COc1cc(-c2nnc(COC(=O)C3c4ccccc4Oc4ccccc43)o2)cc(OC)c1OC	31	-12%	-6%	-1%	-19%	/
Cc1ccc(S(=O)(=O)NCC23C=CC(O2)C2C(=O)N(c4ccccc4)C(=O)C23)cc1 (centres undefined)	23	-11%	3.2µM*	-29%	-6%	/
Cn1c(N)c(C(=O)CSc2nc(C3CC3)n(-c3ccccc3)n2)c(=O)n(C)c1=O	-12	?	-3%	-2%	9%	?
O=C(CCc1nnc(COc2ccccc2)o1)NCCc1cccs1	-12	-7%	-14%	0%	13%	10µM*
CN(c1ccccc1)S(=O)(=O)c1ccc(C(=O)Nc2ncccc2O)cc1	/	6.6µM*	?	-11%	16%	9.3µM*
COc1cc(/C=N/N2C(C)CCCC2C)cc(OC)c1O (centres undefined)	-7	-19%	45µM*	-1%	2%	-1%
O=C(COC(=O)c1ccccc1O)Nc1ccc(N2CCOCC2)cc1	-14	47%	-15%	1%	5%	-19%
COc1ccc(-c2nc(CS(=O)(=O)CC(=O)NCCc3ccccc3)c(C)o2)cc1	37	6%	?	-5%	-7%	128%
O=C(c1cccn2c(=O)c3cc(Cl)ccc3nc12)N1CCN(c2ccccc2F)CC1	14	/	-4%	/	/	/
Cc1cccn2cc(-c3ccc(S(=O)(=O)N4CCCCC4)cc3)nc12	-35	17%	-24%	-2%	-29%	10µM*
